Results: PubChem BioAssay (NCI)
About 83,000 compounds went through this panel and 20% of them were active in at least one assay; those are over-represented in the sample as a whole.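 Percent growth is the endpoint: 0 to 100 indicates growth inhibition (40 means 60% inhibition), 0 means no net growth, and negative values indicate cell death.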 The source made the active and inactive calls. Rule for the calls: active = growth percent below 10; inactive = the rest.

Columns and labels:
Assay in all cases: NCI-60 one-dose screen, 48 h (100 = growth as untreated, 0 = no growth, -100 = all killed)
Conditions in all cases: 10 µM
[1] = tested on: SR leukemia
[2] = tested on: RPMI-8226 leukemia
[3] = tested on: OVCAR-8 ovarian
[4] = tested on: OVCAR-5 ovarian
[5] = tested on: OVCAR-4 ovarian
[6] = tested on: SK-OV-3 ovarian
[7] = tested on: IGROV1 ovarian
[8] = tested on: OVCAR-3 ovarian
[9] = tested on: HS 578T breast
[10] = tested on: NCI/ADR-RES ovarian
[11] = tested on: T-47D breast
[12] = tested on: BT-549 breast
[13] = tested on: MDA-MB-435 melanoma
[14] = tested on: SW-620 colon
[15] = tested on: MCF7 breast
[16] = tested on: HCT-116 colon
[17] = tested on: HCC-2998 colon
[18] = tested on: KM12 colon

Measured: growth

CCOC(=O)c1ccc(N(C=O)CCC(=O)CCl)cc1
inactive: [5] 18.8% | [6] 30.7% | [9] 33.2% | [10] 21.4% | [17] 14.2%
active: [1] 5.14% | [2] -20.4% | [3] 3.69% | [4] 4.98% | [7] 2.75% | [8] -5.41% | [11] -4.12% | [12] -63.2% | [13] -23.9% | [14] 7.93% | [15] -8.44% | [16] 1.64% | [18] 4.98%

COc1ccc(C2C=C(c3ccc(Cl)c(Cl)c3)N=C3SC(C)=CN32)cc1OC (stereo unspecified)
inactive: [1] 61.9% | [2] 38.4% | [3] 68.7% | [4] 97.1% | [5] 72.9% | [6] 109% | [7] 72.2% | [8] 60.9% | [9] 90.8% | [10] 79.4% | [11] 64% | [12] 89.1% | [13] 69.4% | [14] 85.7% | [15] 72.8% | [16] 48.8% | [17] 77.8% | [18] 57%

CS(=O)(=O)Nc1ccc(Nc2c3ccccc3nc3cc(Cl)ccc23)cc1
active: [1] 7.92%
inactive: [2] 41.3% | [3] 25.5% | [4] 63.1% | [5] 56.7% | [6] 42.6% | [7] 29.8% | [8] 56.3% | [9] 81.8% | [10] 44.8% | [11] 26.9% | [12] 52.4% | [13] 54.1% | [14] 30.4% | [15] 18.6% | [16] 16.5% | [17] 42.6% | [18] 48.2%

COc1cc(Cn2c(-c3ccccc3)cc3c2-c2oncc2CC3)cc(OC)c1
active: [1] 2.06% | [6] 0.474% | [7] 7.96% | [8] -47.1% | [9] -6.35% | [10] -19.5% | [12] 8.36% | [13] -39.5% | [16] 6.79%
inactive: [2] 34.8% | [3] 21.7% | [4] 42.6% | [5] 51.8% | [11] 45.8% | [14] 23.8% | [15] 14.1% | [17] 17.4% | [18] 10.2%

COCCOC(=O)NC(=O)Nc1ccc(C(=O)c2ccc(Cl)cc2)cc1
inactive: [1] 22.2% | [2] 19.2% | [3] 40.4% | [4] 90.7% | [5] 56.9% | [6] 27.2% | [7] 51.3% | [9] 32% | [10] 18.9% | [11] 16.5% | [12] 37.8% | [14] 30.4% | [15] 19.5% | [16] 30.5% | [17] 47.3% | [18] 29%
active: [8] 6.85% | [13] 6.97%

COc1cccc(-c2nnc(COc3ccc(-c4nc5ccc(C)cc5[nH]4)cc3OC)o2)c1
active: [1] -25.7% | [2] -12.2%
inactive: [3] 46.9% | [4] 103% | [5] 54.4% | [6] 101% | [7] 85.1% | [8] 77.4% | [9] 31.1% | [10] 76.8% | [11] 50.7% | [12] 92.7% | [13] 41.6% | [14] 64.5% | [15] 18.5% | [16] 29.4% | [17] 88.6% | [18] 39.7%

COc1cc(C2c3cc4c(cc3C(O)C(CO)C2CO)OCO4)cc(OC)c1OC (stereo unspecified)
inactive: [2] 30.1% | [3] 30% | [4] 50.9% | [5] 51% | [6] 15.9% | [7] 13.9% | [10] 79.2% | [11] 45.7% | [12] 58.7% | [14] 19.6% | [15] 17.5% | [16] 23.1% | [17] 40.9% | [18] 16.1%
active: [1] 6.26% | [8] -44.5% | [9] -8.11% | [13] -53.1%

COc1cc(Cn2c(-c3ccccc3)c(Cl)c3c2-c2oncc2CC3)cc(OC)c1
inactive: [2] 58.9% | [3] 92.8% | [4] 96.7% | [5] 76.8% | [6] 97.2% | [7] 16.2% | [8] 45.9% | [9] 52.8% | [10] 47.6% | [11] 73.8% | [12] 87.4% | [14] 15.8% | [15] 102% | [16] 47.5% | [17] 84.4% | [18] 41.7%
active: [1] 0.637% | [13] -0.829%

C/C(=N\NC(N)=S)C(C)(C)O
inactive: [1] 81.2% | [2] 74% | [3] 55.3% | [4] 105% | [5] 66.6% | [6] 109% | [7] 22.4% | [8] 53.1% | [9] 97.1% | [10] 32.7% | [11] 57.1% | [12] 104% | [13] 96.9% | [14] 77.4% | [15] 27.1% | [17] 102% | [18] 99.7%
active: [16] 6.43%

CCc1cc2n(n1)-c1ncc(C(=O)OC)cc1Oc1ccccc1-2
inactive: [1] 93.9% | [2] 93.3% | [3] 97.8% | [4] 105% | [5] 100% | [6] 102% | [7] 97% | [8] 106% | [9] 97% | [10] 103% | [11] 75.8% | [12] 111% | [13] 103% | [14] 106% | [15] 97.4% | [16] 90.5% | [17] 114% | [18] 102%

CCOC(=O)/C(C#N)=C(/C)C1CC1
inactive: [1] 102% | [2] 98.4% | [3] 107% | [4] 105% | [5] 104% | [6] 111% | [7] 121% | [8] 101% | [9] 107% | [10] 111% | [11] 103% | [12] 107% | [13] 106% | [14] 108% | [15] 101% | [16] 110% | [17] 112% | [18] 106%

COc1cc(-c2nc3ccccc3[nH]2)ccc1OCc1nnc(-c2ccc(Br)cc2)o1
active: [1] -25.7%
inactive: [2] 51.5% | [3] 75.7% | [4] 109% | [5] 85.1% | [6] 108% | [7] 87.4% | [8] 110% | [9] 78.4% | [10] 92.5% | [11] 68.4% | [12] 98.4% | [13] 81% | [14] 102% | [15] 53.6% | [16] 59.9% | [17] 102% | [18] 69.2%

C[N+]1=C(/C=C/c2ccc(I)cc2)C(C)(C)c2ccccc21
active: [1] -8.97%
inactive: [2] 71.8% | [3] 67.5% | [4] 90.1% | [5] 109% | [6] 107% | [7] 92.3% | [8] 34.4% | [9] 101% | [10] 101% | [11] 89.3% | [12] 93% | [13] 75.7% | [14] 51.5% | [15] 87.7% | [16] 87.2% | [17] 103% | [18] 88.9%

O=C(Nc1ccc(OCc2nnc(-c3ccccc3)o2)c(F)c1)Nc1ccc(Cl)c(Cl)c1
inactive: [2] 25.5% | [3] 61.6% | [4] 93.4% | [5] 50.6% | [6] 89.6% | [7] 57.7% | [8] 53.6% | [9] 63.2% | [10] 58.6% | [11] 33.7% | [12] 79% | [13] 68.8% | [14] 66.3% | [15] 57.7% | [16] 49.2% | [17] 58.5% | [18] 34.1%
active: [1] 6.91%

COc1ccc(-c2cn[nH]c2-c2cc(OC)c(OC)c(OC)c2)cc1
inactive: [3] 22.5% | [4] 31.1% | [5] 45% | [6] 10.2% | [7] 29.4% | [9] 23% | [10] 27.1% | [11] 45.6% | [14] 20.5%
active: [1] 3.17% | [2] 6.58% | [8] -8.09% | [12] -13.8% | [13] -19% | [15] 5.37% | [16] 0.33% | [17] 6.62% | [18] 4.39%

COC(=O)[C@]12CC[C@@H](C)[C@H](C)[C@@H]1C1=CC[C@@H]3[C@@]4(C)C[C@@H](O)[C@H](O)[C@@](C)(CO)[C@@H]4[C@H](O)C[C@@]3(C)[C@]1(C)CC2
active: [1] -36.5% | [2] -20.7% | [3] -27.3% | [4] -21.6% | [5] -11% | [6] -33.1% | [7] -19.8% | [8] -64.9% | [9] -13% | [10] -22.8% | [11] -47.1% | [12] -66.1% | [13] -66.9% | [14] -54.1% | [15] -24.3% | [16] -82.3% | [17] -89.2% | [18] -74.2%

CCCCCCCC/C=C/CCCCCCCCC1=NCCN1CCO
inactive: [2] 52.7% | [3] 74.9% | [4] 95.2% | [5] 81.7% | [6] 97.8% | [7] 63.8% | [8] 83.1% | [9] 81% | [10] 81.1% | [11] 79.7% | [12] 83.1% | [13] 68.9% | [14] 40% | [15] 71.2% | [17] 97.8% | [18] 62.5%
active: [1] -8.86% | [16] 7.94%
